Screening results deposited in PubChem by Broad Institute.
This is a sample that favours compounds with a hit; in the whole collection about 3.1% have one here.
ERAP1 HTS inh: blocks human ERAP1 aminopeptidase activity; Q9NZ08; inhibition, % at 10.7 µM; AID 652197; recombinant ERAP1, Leu-AMC fluorescence, 60 min; 0.15% of 340,000 active;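 active = mean replicate inhibition of at least 30%, or all replicates individually reaching that 30% level; inactive = mean below 30% and not every replicate reaching it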;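 also: 0% = neutral control wells and 100% = L-leucinethiol positive control wells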
FGF22 binding: shifts melting point of recombinant human FGF22; Q9HCT0; recombinant FGF22 thermal shift, SYPRO orange fluorescence; percent of sucrose octasulfate shift, DMSO zero; activity (Tm shift, normalised), % at 9.99 µM; 1.5% of 340,000 active; AID 651658;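 active = mean Tm shift, scaled 0 neutral to 100 positive control, at about 1.3% or above, every replicate too, limit read from the data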
SIRT5 block: blocks human SIRT5 desuccinylation of peptide; Q9NXA8; Purified SirT5, succinyl-peptide AMC, trypsin-coupled fluorescence; inhibition, % at 15 µM; 1.1% of 330,000 active; AID 652115; in the data active = inhibition above about 15%
CASP6 VEID inh: blocks human caspase-6 cleavage activity; P55212; purified caspase-6, Z-VEID-R110 cleavage fluorescence; inhibition, % at 12.5 µM; 0.53% of 350,000 active; AID 686996;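 active = mean inhibition across replicates at least about 35%, with every replicate also reaching that limit, limit read from the data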;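 also: 0% = median of neutral control wells and 100% = no fluorescence left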
Numbers without * were called inactive; ? = inconclusive; . = no result shown.

SMILES	ERAP1 HTS inh	FGF22 binding	SIRT5 block	CASP6 VEID inh
O=C(c1cc(=O)c2ccccc2o1)N1CCN(c2cccc(Cl)c2)CC1	1.2	43.3*	-1.7	1.3
Cc1ccc(S(=O)(=O)Nc2ccc(N(C)C)cc2)cc1	0.7	0.2	112.0*	7.7
CCCNC(=O)N1C[C@@H](C)[C@H](OC)CN(C)C(=O)c2cc(NS(C)(=O)=O)ccc2OC[C@@H]1C	-0.2	0.1	-2.1	2.3
C[C@H](CO)N1C[C@H](C)[C@H](CN(C)C(=O)CCC(F)(F)F)OCCCC[C@H](C)Oc2ccc(NS(=O)(=O)c3ccc(Cl)cc3)cc2C1=O	1.7	-0.8	16.7*	-0.5
Cc1ccc(NC(=O)CCNC(=O)c2ccccc2)cc1F	2.8	-0.1	-0.1	-5.4
CCCn1nc(Oc2nc(N(C)C)nc(N(C)C)n2)ccc1=O	-0.8	0.1	19.3*	16.1
C/C=C/c1cnc2c(c1)C(=O)N([C@@H](C)CO)C[C@@H](C)[C@H](CN(C)Cc1cccc(C(=O)O)c1)O2	-1.6	0.0	-0.5	-1.2
CC(C)CC#Cc1ccc2c(c1)O[C@@H](CN(C)C(=O)Cc1ccccn1)[C@H](C)CN([C@H](C)CO)S2(=O)=O	-3.0	-0.7	2.4	-1.9
Cc1ccc(S(=O)(=O)N(C)C[C@H]2Oc3cc(-c4cccc(F)c4)ccc3S(=O)(=O)N([C@@H](C)CO)C[C@@H]2C)cc1	-0.4	0.0	?	2.0
C[C@H]1CN([C@@H](C)CO)C(=O)c2cc(NC(=O)CCCCCC(=O)Nc3ccccc3N)ccc2O[C@H]1CN(C)Cc1ccc(Cl)c(Cl)c1	-0.7	-0.4	21.2*	0.9
CCCC#Cc1ccc2c(c1)O[C@@H](CN(C)C(=O)c1cnccn1)[C@@H](C)CN([C@@H](C)CO)S2(=O)=O	1.0	-0.3	27.9*	-2.6
COc1ccc(NC(=O)c2ccc(-c3ccccc3C(F)(F)F)o2)cc1	5.1	44.2*	-4.0	0.3
C=CCN1C(=O)/C(=C/c2ccc(OCC(=O)O)cc2)S/C1=N/c1nccs1	4.7	-0.3	9.2	38.2*
COc1ccc(C#Cc2ccc([C@H]3[C@H]4CN(C(C)=O)CC(=O)N4[C@H]3CO)cc2)cc1	.	.	-5.4	.
O=C(Cc1cccnc1)N1CC2(C1)[C@H](c1ccccc1)[C@@H](CO)N2C(=O)C1CCCC1	-0.4	.	-9.6	-0.6
C[C@@H]1CN([C@@H](C)CO)C(=O)Cc2cc(NC(=O)Nc3ccc(C(F)(F)F)cc3)ccc2O[C@H]1CN(C)Cc1ccc2c(c1)OCO2	2.0	3.7*	0.2	0.1
O=C(O)COc1c(Cl)cc(/C=C2\NC(=O)NC2=O)cc1Br	15.0	-0.2	1.7	1.4
C[C@@H]1CN([C@H](C)CO)C(=O)c2cc(NC(=O)CCCCCC(=O)Nc3ccccc3N)ccc2O[C@@H]1CN(C)Cc1ccc(Cl)c(Cl)c1	-1.2	-0.2	24.1*	1.7
O=C(NC(=S)Nc1ccc(N2CCOCC2)c(Cl)c1)c1cccs1	-0.8	-0.2	1.0	4.4
O=C(O)c1cccc(NC2=C(n3nnc4ccccc43)C(=O)c3ccccc3C2=O)c1	-13.0	0.0	-3.9	81.8*
CCOC(=O)Cc1cc(=O)n2[nH]c(-c3ccccc3)c(-c3ccccc3)c2n1	1.4	43.3*	-2.0	4.3
O=C1C=CC(=O)N1Cc1ccccn1	2.0	0.3	20.9*	-3.1
C[C@H]1CN([C@@H](C)CO)C(=O)c2cc(NC(=O)Nc3ccc4c(c3)OCO4)ccc2O[C@@H]1CN(C)C(=O)NC1CCCCC1	-0.2	0.3	15.6*	-1.4
COc1cccc(NC(=O)N2CC(=O)N3[C@H](C2)[C@H](c2ccc(C#CCC4CCCC4)cc2)[C@@H]3CO)c1	-0.7	-0.2	25.3*	1.2
CCCCC1(C)OC(=O)C(=Cc2ccc(-c3ccc(Cl)c(C(=O)O)c3)o2)C(=O)O1 (stereo not given)	.	3.8*	1.7	12.4
SMILES	ERAP1 HTS inh	FGF22 binding	SIRT5 block	CASP6 VEID inh
C[C@H](CO)N1C[C@H](C)[C@H](CN(C)Cc2ccc3c(c2)OCO3)OCCCC[C@H](C)Oc2ccc(NS(C)(=O)=O)cc2C1=O	-0.8	-1.2	1.1	0.1
CC(C)NC1(C#N)CCN(Cc2ccccc2)CC1	-0.3	43.3*	.	2.5
O=C(C[C@H]1CC[C@@H]2[C@H](COC[C@@H](O)CN2S(=O)(=O)c2ccccc2)O1)N1CCOCC1	-7.4	0.3	2.8	1.8
Cc1ccc(NC(=O)c2sc3ncn(CC(=O)N4CCN(c5ccccn5)CC4)c(=O)c3c2C)cc1Cl	-1.5	0.0	-4.3	1.2
COc1ccc(N/N=C(/C(N)=O)C2=NC(C)(C)Cc3ccccc32)cc1	-4.3	-0.4	2.2	4.3
O=C(C[C@H]1C[C@@H]2c3cc(NC(=O)Nc4ccccc4F)ccc3O[C@@H]2[C@H](CO)O1)NC1CCCC1	-2.4	0.1	-5.8	-0.8
c1ccc2[nH]c3cc4ncnc4cc3nc2c1	4.5	0.0	5.2	68.5*
O=C(CCCN1C(=O)/C(=C/c2ccco2)SC1=S)Nc1cccc(C(=O)O)c1	31.7*	-0.3	41.5*	55.3*
C/C=C/c1ccc2c(c1)O[C@H](CN(C)Cc1ccncc1)[C@@H](C)CN([C@H](C)CO)S2(=O)=O	0.7	0.0	1.0	-0.6
CCC(=O)N1[C@@H]2Cn3c(cccc3=O)[C@H]1[C@@H](C(=O)NCc1ccc(F)cc1)[C@@H]2CO	0.0	0.0	3.2	12.2
